# Results published in PubChem BioAssay AID1159524 (National Center for Advancing Translational Sciences (NCATS), 2015).
# Among all 410,000 compounds or so, about 5,100 (1.2%) were called active. Not shown: some 8% with an inconclusive outcome. Shown is part of a subset that was picked to be rich in actives. A number with no mark means an inactive call. Calls follow the shape of the full dose curve; tested in HEK293T cells.
# Experiment: High Throughput Screening for Foot and Mouth Disease Virus Antivirals; also: read-out not given here; nearly all actives have a fitted effect of over 45% in size
# Details: FMDV antiviral cell-based qHTS; series mostly up to 57.9 µM; activity change, negative = inhibition: at the top concentration
# % is scaled to controls: 0 for no effect and ±100 for the full control effect; potency is read from the fitted curve at half-maximal effect.
SMILES,"activity change, negative = inhibition",Potency
CCOC(=O)c1cc2c(=O)n3ccccc3nc2n(CCCOC)c1=NC(=O)C(C)(C)Oc1ccc(Cl)cc1,0%,–
Cc1ccc(S(=O)(=O)N2CCOCC2)cc1NC(=O)c1ccncc1,-18.2%,–
OC[C@@H]1CN(Cc2cccs2)C[C@H](n2cnc3c(Nc4ccccc4)ncnc32)O1,4.4%,–
O=C(c1ccco1)N1CCC[C@@]2(CCN(Cc3nccs3)C2)C1,-20.5%,–
COc1ccc(C2=Nc3cc(C)ccc3OC2)cc1,–,14.1 µM (active)
O=C(O)C(O)[C@@](O)(Cc1ccc(O)cc1)C(=O)O (stereo not given in full),30%,–
CN1[C@@H]2CC[C@H]1CC(OC(=O)c1cc(Cl)cc(Cl)c1)C2 (stereo not given in full),-22.1%,–
COc1ccc(CCNC(=O)CCn2c(=O)c3ccccc3n(CC(=O)NCC3CCCO3)c2=O)cc1OC (stereo not given),5.3%,–
N#C/C=C/N1CCN(Cc2ccc3c(c2)OCO3)CC1,-8.21%,–
Cc1cc(-c2ccnc(-n3ncc(C(=O)NCCc4ccncc4)c3C)n2)c(C)s1,-20%,–
CC(=O)OC1CCC2(O)CC1(C)CCC1C2CC1(C)C (stereo not given),1.53%,–
O=C(O)CCn1cc(/C=C/C(=O)c2ccc(Cl)cc2)c(-c2cccc(Br)c2)n1,–,25.1 µM (active)
CC(C)NC(=O)N1CCCC2(CCN(C(=O)c3cccn3C)CC2)C1,1.59%,–
CCN1CCc2nc3sc(C(=O)Nc4ccccc4OC(F)(F)F)c(N)c3cc2C1,-10.2%,–
Nc1ncnc2c1ncn2C1CC(O)C(CO)O1 (stereo not given),18%,–
CCc1ccc2oc(-c3ccc(C)c(NC(=O)/C=C/c4ccco4)c3)nc2c1,37.1%,–
CCc1ccc(-n2c(SCc3cc(=O)n4cc(Br)ccc4n3)nc3[nH]ncc3c2=O)cc1,–,31.6 µM (active)
CN(C)C(=O)c1ccc(-c2cncnc2Nc2ccccc2)cc1,-6.02%,–
CC(=O)N1CCN(Cc2cc(=O)oc3cc(C)ccc23)CC1,-5.75%,–
CCOC(=O)c1c(C)[nH]c(C)c1C(=O)COC(=O)/C=C/c1cccc([N+](=O)[O-])c1,-27.2%,–
CCCOc1cccc(C(=O)Nc2cccc(NC(=O)c3ccc(C(C)(C)C)cc3)c2)c1,27.4%,–
CCc1noc(C)c1C(=O)NCCN1Cc2cc(OC)ccc2OC(CC)C1 (stereo not given),23%,–
CCCCC/C=C\CC1OC1CCCCCCCC(=O)O (stereo not given),-2.3% [at 0.463 µM],–
Oc1c(Cl)cc(Cl)c(Cl)c1Cc1c(O)c(Cl)cc(Cl)c1Cl,–,5.62 µM (active)
COc1cc(/C=C/c2ccc(/C=C/c3cc(OC)c(OC)c(OC)c3)cc2)cc(OC)c1OC,–,22.4 µM (active)

SMILES,"activity change, negative = inhibition",Potency
CCN(CC)S(=O)(=O)c1ccc2c(c1)N(CC(=O)NCC(C)c1ccccc1)C(=O)CO2 (stereo not given),-2.75%,–
CCCC(=O)Nc1ccc(C(=O)N/N=C/c2ccc[nH]2)cc1,–,28.2 µM (active)
COc1ccc(CCNC(=O)COC(=O)C2CCCCC2)cc1,-8.93%,–
Cc1cc(-c2n[nH]c(=S)n2/N=C/C(Br)=C/c2ccccc2)n[nH]1,–,35.5 µM (active)
COC(=O)c1ccc(CN2CCCC(C(=O)Nc3cccc(-n4cnnn4)c3)C2)cc1 (stereo not given),–,28.2 µM (active)
CC1(C(=O)NS(=O)(=O)c2ccccc2)CCN1C(=O)C/C=C/c1ccccc1 (stereo not given),-14.2%,–
CCc1nc(SCC(=O)Nc2ccccc2OC)n[nH]1,13.3%,–
C/C=C(\C)C(=O)OC1C(OC(=O)C2(C)OC2C)c2cc3ccc(=O)oc3cc2OC1(C)C (stereo not given),–,inactive
CCC(=O)N1CCc2cc(S(=O)(=O)NC(Cc3ccccc3)C(=O)NCc3ccc(C)cc3)ccc21 (stereo not given),7.8%,–
C=CCn1c(SCc2ccccc2)nc2c1c(=O)[nH]c(=O)n2C,32.2%,–
Cn1c(=O)oc2cc(S(=O)(=O)N3CCC(C(=O)Nc4ccc(OC(F)(F)F)cc4)CC3)ccc21,-14%,–
O=S1(=O)CCC(NC(=S)SCc2ccccc2Br)C1 (stereo not given),–,15.8 µM (active)
COc1ccc(CNC(=O)CC2Oc3ccc(C)cc3NC2=O)cc1 (stereo not given),-14.7%,–
O=c1c2sccc2nc(SCc2cc(=O)n3ccccc3n2)n1-c1ccc(Br)cc1,0%,–
Cc1ccccc1-c1nc(N(C)Cc2ccco2)c2ccccc2n1,-21.3%,–
O=C(CN1C(=O)c2ccccc2S1(=O)=O)N1CCc2ccccc21,–,0.794 µM (active)
CCOC(=O)c1c(C)[nH]c(C)c1S(=O)(=O)N1CCC(C(=O)Nc2ccc(C)c(Cl)c2)CC1,-14.6%,–
CC(C)Nc1ncnc2c1ncn2[C@H]1CN(Cc2ccncc2)C[C@@H](CO)O1,-18.6%,–
CCOC(=O)c1c(NC(=O)COc2cc(C)ccc2C(C)C)sc(C)c1C,-6.01%,–
Cn1c(=O)c(CCc2ccccc2)nc2cnc(Nc3ccccc3)nc21,21.2%,–
CNS(=O)(=O)c1cccc(C(=O)OCC(=O)N2c3ccccc3NC(=O)C2(C)C)c1,-4.37%,–
CCC1CN(CCNC(=O)c2cccnc2C)Cc2cc(OC)ccc2O1 (stereo not given),0.27%,–
Cc1c(O)cc(O)c2c(=O)c(-c3ccc(O)cc3)coc12,3.52%,–
Nc1ccc([N+](=O)[O-])cc1,-19.3%,–
CCn1c(SCC(=O)Nc2nc(C)cs2)nnc1C(C)NC(=O)c1ccccc1 (stereo not given),-1.72%,–

SMILES,"activity change, negative = inhibition",Potency
Cc1c(C(=O)Nc2cccc(Cl)c2)oc2ccc(S(=O)(=O)N3CCOCC3)cc12,-6.84%,–
Cc1ccc(-c2nnc(SCc3ccccc3C)o2)cc1,66.9%,–
CCOC(=O)CCP(=O)(O)C(O)(c1ccccc1)c1ccccc1,-8.31%,–
COC(=O)N1CCC2(CCCN(c3ccncc3)C2)CC1,-9.77%,–
CS(=O)(=O)N1CCC2(CC1)CN(Cc1cc(C(F)(F)F)cc(C(F)(F)F)c1)C2,-10.7%,–
OC[C@@H]1CN(Cc2ccc(-c3ccccc3)cc2)C[C@H](n2cnc3c(NC4CCCC4)ncnc32)O1,–,15.8 µM (active)
CN1CCN(c2ncc3nc(-c4ccc(Cl)cc4)c(=O)n(-c4ccccc4)c3n2)CC1,0.45%,–
O=C(c1ccc2c(c1)N(Cc1ccc(Cl)cc1)C(=O)c1ccccc1S2(=O)=O)N1CCCCC1,-18.2%,–
O=C(c1cc(C(F)(F)F)cc(C(F)(F)F)c1)N1CCC2(CCCN(c3ccccn3)C2)CC1,-8.26%,–
CCc1nc2c(OCc3ccc(Cl)cc3Cl)cccn2c1N(C)C(=O)C(C)C,–,31.6 µM (active)
CCN1CCN(C(c2ccc(C)cc2)c2c(O)cc(C)n(Cc3ccco3)c2=O)CC1 (stereo not given),-29.2%,–
COc1ccc(CCNC(=O)c2c3c(nc4ccccc24)C(=O)N(C2CCCCC2)C3)cc1OC,3.37%,–
O=C(Nc1nc2ccc(F)cc2s1)c1nc(SCc2ccccc2F)ncc1Cl,-23.3%,–
Cc1nc2cnc(Oc3cccc(Cl)c3)nc2n(C2CC2)c1=O,-18.7%,–
O=c1c(NCc2cccs2)nccn1-c1ccccc1,49.2%,–
COc1ccc(-c2noc(-c3ccc(N4CCN(c5ccccc5)CC4)c([N+](=O)[O-])c3)n2)cc1OC,-12.9%,–
Cc1ccc(-c2cc(C(=O)N/N=C/C=C/c3ccco3)c3ccccc3n2)cc1C,–,1.58 µM (active)
Cc1ccc(C)c(OCCC(=O)Nc2cccc(S(=O)(=O)N3CCCC3)c2)c1,13%,–
Cc1noc(C)c1-c1nc(Nc2ccccc2)c2ccccc2n1,-12.9%,–
Cc1nnc(SCc2cccc(Cl)c2)n(N)c1=O,-10.6%,–
CCOC(=O)c1cc(C)nc(S(C)(=O)=O)c1C#N,–,35.5 µM (active)
CC(=O)c1ccc(NC(=O)CSc2nnc(NC(=O)Nc3ccccc3)s2)cc1,27.2%,–
Cc1ccc2nc(NC(=O)c3nc(SCc4ccccc4F)ncc3Cl)sc2c1,-21.4%,–
CCCCCCCCCCCCn1ccc(=N)cc1,–,17.8 µM (active)
C/C(CCc1ccccc1)=N\NC(=O)c1ccc(CN2CCOCC2)cc1,4.23%,–

SMILES,"activity change, negative = inhibition",Potency
CCC(CC)C(=O)N1CCc2cc(OC)c(OC)cc2C1COc1ccc(F)cc1 (stereo not given),-11.5%,–
Cc1sc2ncnc(SCC(=O)NC3CCS(=O)(=O)C3)c2c1C (stereo not given),-23.1%,–
CCCS(=O)(=O)N1CCC(C(=O)NCCc2ccc(OC)c(OC)c2)CC1,-16.7%,–
COCCn1c(SCC(=O)c2cc(C)ccc2C)nc2cc(C(=O)NC3CCCC3)ccc2c1=O,-5.56%,–
CC1CCN(C(=O)Cn2c(=O)n(-c3ccc(Cl)cc3)c(=O)c3c4c(sc32)CCC4)CC1,-13.5%,–
Cc1cccc(C2CC(=O)Oc3c2c(=O)n(C)c2ccccc32)c1 (stereo not given),2.33%,–
Cc1ccc(-n2cc3ccc([N+](=O)[O-])cc3n2)cc1,-31.7%,–
Cc1ccc(-n2c(=O)c3cccnc3n2CC(=O)NCc2ccc(F)cc2)cc1C,2.88%,–
OCCN1CCN(c2ncnc3c2ncn3[C@H]2CN(Cc3ccco3)C[C@@H](CO)O2)CC1,-21.6%,–
O=C(NC(c1ccc(-c2ccccc2)cc1)c1cnccn1)C1CCN(CCOc2ccc(Cl)cc2Cl)CC1 (stereo not given),–,35.5 µM (active)
N#Cc1cccc(NC(=O)COC(=O)c2ccccc2C(=O)c2ccc(Cl)c([N+](=O)[O-])c2)c1,–,28.2 µM (active)
CCS(=O)(=O)Nc1cc(C(=O)N2C[C@@H](C)O[C@@H](C)C2)c2c(c1)nc(-c1ccccc1)n2C,-0.997%,–
Cc1noc(C)c1-c1nccc(N2CCOCC2)n1,-12.1%,–
COCCNc1ncnc2ccc(-c3cccnc3)cc12,-22.4%,–
Cc1nn(Cc2ccc(F)cc2)c(C)c1NC(=O)c1noc2c1CCc1ccccc1-2,–,31.6 µM (active)
O=C(OCC(=O)N1CCN(C(=O)c2ccco2)CC1)c1c(Cl)cccc1Cl,-0.603%,–
CC1C(C)N(C(=O)CCl)c2ccccc2N1C(=O)CCl (stereo not given),–,3.55 µM (active)
O=S(=O)(NCC(c1ccccc1)N1CCc2ccccc21)c1ccccc1 (stereo not given),-18%,–
COc1cc(/C=C/C(=O)N2CCc3ccccc3C2)cc(OC)c1OC,-4.48%,–
O=C(O)C1CCCN1S(=O)(=O)c1ccc(Br)cc1 (stereo not given),-7.27%,–
Cc1nnc(SCc2cc(=O)c3cc(F)ccc3[nH]2)n1C,0.843%,–
Cc1nc2nc(NCc3cccc(Br)c3)[nH]n2c(=O)c1Cc1ccccc1,-16.8%,–
O=C(CCl)Nc1ccc(Sc2ccc(NC(=O)CCl)cc2)cc1,–,7.94 µM (active)
O=c1c(-c2ccc(F)c(F)c2)nc2cncnc2n1-c1ccccc1,7.12%,–
C#CCN(C[C@@H]1[C@@H](OC(=O)NC2CC2)[C@@H](OC(=O)NC2CC2)Cn2c(=O)ccc(=O)n21)S(=O)(=O)c1ccc(C)cc1,–,20 µM (active)
